Only a selection was taken, and hits are over-represented in it overall.
MITF inh – inhibitors of MITF | actives 0.28% (n = 37,000) | TRPM1 promoter luciferase, luminescence, 24 h | AID 2240 | inhibition, % (test concentration not listed); in the data active = inhibition above about 85%; inconclusive = no clear call, values can overlap the other calls; inactive = below about 68%;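 also: human melanocyte line stably carrying TRPM1 promoter luciferase reporter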
YB-1 expr inh – YB-1 expression inhibition; actives 0.37% (n = 30,000); delta delta Cp (YB-1 minus CDIP) (no concentration beside the values); U2OS, qRT-PCR YB-1 vs CDIP delta delta Cp, 16 h; stronger effect = higher value; zero = DMSO, each unit about twofold;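 active = delta delta Cp rounded down to an integer at or above 3, about 3 SD of DMSO wells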;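 also: higher means less YB-1 transcript or more CDIP transcript relative to DMSO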
BJeLR viab HTS – BJeLR cell viability reduction; BJeLR fibroblasts viability, CellTiterGlo ATP luminescence, 48 h; HRASV12, hTERT and SV40 LT/ST transformed; viability loss activity score, % (test concentration not listed); actives 0.64% (n = 30,000); AID 2275; in the data active = viability loss activity score above about 50%; inconclusive = no clear call, values can overlap the other calls; inactive = below about 35%;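 also: higher score means fewer live cells and less ATP luminescence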
Shh pathway inh – Sonic Hedgehog pathway inhibition; AID 2313; inhibition, % (no concentration beside the values); Shh-LIGHT2 Gli-luciferase reporter, 30 h; actives 2.1% (n = 22,000);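 active = mean inhibition across valid replicates above about 65%, limit read from the data; inconclusive = mean under the limit, yet half or more replicates past it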;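 also: pathway switched on by Shh-conditioned medium diluted 1 in 25 in low serum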
Of the large screens only hits and unclear results are named; the others gave an inactive call.

C=C(C)C(=O)O[C@H]1C[C@@]2(C)OC(=CC2=O)/C(COC(C)=O)=C\[C@H]2OC(=O)C(=C)C12 (stereo partly specified)	BJeLR viab HTS 61, Shh pathway inh inconclusive
COc1c(O)c2c(=O)cc(OC)c3c4c(OC)cc(=O)c5c(O)c(OC)c(C[C@@H](C)OC(=O)c6ccccc6)c(c(c1C[C@@H](C)OC(=O)Oc1ccc(O)cc1)c23)c54	Shh pathway inh 72
C=CCn1c(SCC(=O)O)nnc1-c1ccncc1	none (no result: YB-1 expr inh, BJeLR viab HTS, Shh pathway inh)
CC(=O)[C@@]1(O)CC[C@H]2[C@@H]3C[C@H](C)C4=CC(=O)C=C[C@]4(C)[C@@]3(F)[C@@H](O)C[C@@]21C	Shh pathway inh 67
CC1CCN(C(=O)c2ccc3nc(SCc4ccc(F)cc4)n(C)c3c2)CC1	none (no result: MITF inh, YB-1 expr inh, Shh pathway inh)
COc1ccc(OC)c(NC(=O)COc2ccccc2)c1	none (no result: MITF inh, YB-1 expr inh, Shh pathway inh)
C=CCSc1ncc2c(=S)[nH]c(=S)[nH]c2n1	Shh pathway inh 65
O=C1c2c(O)cc(O)cc2OC(c2ccc(O)cc2)C1C1C(=O)c2c(O)cc(O)cc2OC1c1ccc(O)cc1 (stereo unspecified)	none (no result: MITF inh, BJeLR viab HTS)
c1ccc2[nH]c(-c3nc4ccccc4s3)nc2c1	MITF inh 86, BJeLR viab HTS 101
O=C(O)c1cc(C23CC4CC(CC(C4)C2)C3)nc2ccc(Br)cc12	none
COc1cc(/C=C\C(=O)O)cc(OC)c1OC	none (no result: MITF inh, BJeLR viab HTS)
